# High-throughput results: PubChem, several laboratories
# CYP2C9 act – CYP2C9 (human) activation; 96,000 tested, 1.4% active; activation factor at 5 µM; AID 1024; P11712; recombinant CYP2C9, luciferin-H conversion, luminescence; active compounds read high; factor 1 = untreated enzyme, 0 = blocked;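 active means activation factor of 2 or more for CYP2C9 at a 5 µM dose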;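 further: 0 = sulfaphenazole-blocked wells and 1 = vehicle-only wells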
# CYP2C9 inhib – inhibitors of human CYP2C9. P11712. CYP2C9 Supersomes, luciferin-H conversion, luminescence. inhibition, % at 5 µM. 96,000 tested, 20% active. AID 777;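 active means blocking of liver enzyme CYP2C9 beyond about 50% at 5 µM, limit read from the data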
# CYP2C19 act – cytochrome P450 2C19 (human) activation; recombinant CYP2C19, luciferin-H EGE luminescence; active compounds read high; 0 = fully inhibited enzyme, 1 = untreated enzyme; AID 1025; activation factor at 5 µM; P33261; 96,000 tested, under 10 active;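 active means activation factor of at least 2 at 5 µM in the primary screen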;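 further: 0 = wells with 2.5 mM tranylcypromine and 1 = vehicle-only wells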
# CYP2C19 inh – inhibitors of human CYP2C19 | P33261 | CYP2C19 Supersomes, luciferin-H EGE luminescence, 30 min | inhibition, % at 5 µM | 96,000 tested, 21% active;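 active means CYP2C19 inhibition above a set limit at 5 µM in the primary screen, cut at about 50% in these data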;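 further: plate controls were negative control wells for no effect and 2.5 mM tranylcypromine positive control for full effect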
# Cav32 inh – human Cav3.2 channel inhibition, primary screen | AID 449739 | 100,000 tested, 4% active | O95180 | B-score at 10 µM | Cav3.2-expressing cells, Fluo-4 calcium fluorescence FDSS; active compounds read low;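 active means single-dose well whose peak fluorescence ratio is a statistical outlier from its plate by either plate-standardised score or position-corrected B-score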
# Starred values were filed as active, the others as inactive; · = no result given. Sampled rows, rich in hits. Any-hit rate of the full collection: about 27%.
SMILES,CYP2C9 act,CYP2C9 inhib,CYP2C19 act,CYP2C19 inh,Cav32 inh
O=C(CSc1nc2cccnc2n1Cc1ccccc1)NCc1ccco1,0.7,30.9,0.4,58.5*,-0.557
O=C(Nc1ccc2c(c1)OCCO2)C1CCCN(S(=O)(=O)c2cccs2)C1 (stereo not drawn),0.5,46.6,0.6,41.5,-0.0935
CC(=O)n1cc([C@H]2C=C(C(=O)N3CCN(Cc4ccc5c(c4)OCO5)CC3)O[C@@H](OCCCCO)C2)c2ccccc21,·,·,·,·,-0.396
C=CCn1c(Cc2cccs2)nnc1SC/C=C/c1ccccc1,0.4,57.7*,0.3,70.1*,-1.76
COc1ccc(OCc2nnc(SCC(=O)N3CCCc4ccccc43)n2-c2ccc(C)cc2)cc1,0.1,86.9*,0.4,61.6*,-8.19*
Clc1ccccc1-c1nnc(-c2ccccc2Cl)o1,·,·,·,·,-1.9
O=C(O)C1CCCCC1C(=O)NCCc1ccncc1 (stereo not drawn),0.3,66.7*,0.5,45.7,0.0791
C=C(Cl)COc1ccc2c(CCCC)cc(=O)oc2c1,0.1,91.7*,0.1,91.3*,-1.3
Cc1nc(NCC2CCCO2)nc2c1C(=O)CC(C)(C)C2 (stereo not drawn),0.8,19.6,0.7,27.0,0.243
COc1ccsc1C(=O)N1CCN(Cc2ccc3c(c2)OCO3)CC1,0.6,40.5,0.1,85.2*,-0.0781
Cc1[nH]n(-c2ccccc2)c(=O)c1-c1cccc(Cl)c1,0.3,71.3*,0.8,19.7,-0.0731
COC(=O)c1cc(NC(=O)Cn2c(=O)cnc3ccccc32)cc(C(=O)OC)c1,0.1,89.3*,0.8,19.4,0.0877
CC1CCCCN1C(=O)CSc1nc2ccccc2n1CC(=O)N1CCc2ccccc21 (stereo not drawn),0,98.8*,0.2,82.2*,0.0192
Cc1ccc(S(=O)(=O)N(C)c2ccc(OCC(=O)OCc3c(C)noc3C)cc2)cc1,0.2,75.2*,0.2,79.3*,-0.136
COC(=O)c1ccccc1NC(=O)NCc1ccc2c(c1)OCO2,0.8,24.8,0.5,52.2*,-1.04
C[N+]1(CCCCCCC(=O)/C=N/O)CCCCCC1,1,4.3,0.9,6.8,0.119
COc1ccc(OC)c(NC(=O)C2C3CCC(O3)C2C(=O)O)c1 (stereo not drawn),1,3.2,1,1.5,·
CCN(CC)CCn1c2ccccc2c2cnc(N)c(C#N)c21,1,-3.0,1,-4.8,1.39
N#CC12CCCCC1CC1CCCCC1(C#N)N2Cc1cccnc1 (stereo not drawn),1,4.8,0.9,11.4,0.187
C=CCn1c(CSCc2ccc(C)cc2)nnc1SCC(=O)NCc1ccccc1,0.2,79.1*,0.2,80.2*,-3.6*
CCOc1ccc(C(=O)NCC(=O)OCC(=O)N2C(C)CCCC2C)cc1 (stereo not drawn),0.9,8.4,0.8,17.8,-0.383
Cc1cc(Cl)ccc1OC(C)C(=O)Nc1ccccc1N1CCOCC1 (stereo not drawn),0,96.9*,0.1,90.0*,·
COc1cc(OC)c(C2N(c3ccc(Cl)cc3)C(=O)C3CCCN32)cc1OC (stereo not drawn),0.6,35.9,0.7,29.9,-0.516
CCOC(=O)CN1C(=O)N[C@H](c2ccc(Br)cc2)C(C(C)=O)=C1C,·,·,·,·,0.313
COc1ccc(-c2nnc(-c3ccc(N)cc3)o2)cc1,0.2,76.6*,0.9,8.0,0.203
SMILES,CYP2C9 act,CYP2C9 inhib,CYP2C19 act,CYP2C19 inh,Cav32 inh
CCOC(=O)c1ccc(S(=O)(=O)Nc2cc(C(C)(C)C)no2)cc1,0.2,82.9*,0.8,16.2,-0.418
COc1ccc(S(=O)(=O)O/N=C2\CCSc3ccc(C)cc32)cc1,0.8,15.1,0.4,55.6*,-2.15
CSc1nc(NC(C)(C)C)nc(Oc2ccc(=O)n(C)n2)n1,1.1,-8.9,1,-4.1,0.131
COc1cc(C(=O)N2CCC(NC(=O)C(Cc3ccccc3)NC(C)=O)CC2)cc(OC)c1OC (stereo not drawn),1.2,-16.1,1,0.3,1.79
CC1CCOC2(O1)C(=O)N(CN1CCN(c3ccccc3F)CC1)c1ccccc12 (stereo not drawn),1.2,-16.1,1,0.0,·
O=C(Nc1ccc2c3c(cccc13)CC2)c1ccco1,2*,-98.6,0.8,22.8,-1.47
CCn1cc(Br)c(C(=O)NN)n1,1.2,-23.3,0.9,8.2,-0.267
COc1ccccc1C(=O)Nc1ccc(S(=O)(=O)N2CCc3ccccc32)cc1,0.1,88.7*,0.3,72.7*,-1.41
CC1CCCN(c2nc3c(c(=O)n(C)c(=O)n3C)n2CCSc2nc3ccccc3o2)C1 (stereo not drawn),0.5,51.2*,0.6,36.1,-2.82
CCOc1ccc(N(CC(=O)N2CCN(c3ccccc3)CC2)S(=O)(=O)c2c(C)noc2C)cc1,0.9,8.9,0.6,36.9,-1.94
Cc1ccc(NS(=O)(=O)c2ccc(NS(=O)(=O)c3cccs3)cc2)cc1,0.1,86.7*,0.5,49.6,-1.67
C#CCn1cc[n+](CC(=O)N(C)C)c1,1.1,-7.3,1.1,-13.2,1.77
CCOc1ccccc1N1C(=O)c2cccnc2C1=O,0.7,29.8,0.9,10.9,0.799
CSc1nsc(/C=C/Nc2ccc(Cl)cc2)c1C#N,0.7,32.5,1,3.3,-0.422
